We go through 24 molecules from PubChem BioAssay.

Several values for one entry are separate records, joined by “and”; a condition that tells them apart may be missing. Identical values can stand only once. For part of these data: Potency and affinity values are given separately. The source holds several records for some structures; these can differ, active in one and inactive in another. Activity calls are given as the source filed them. Unless noted, how the calls were made is not given here.

The nature of assay [1]: antimalarial activity against Dd2 strain (AID 2302;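 active means growth inhibition above 50% at the single 2 µM test dose, taken to imply half-maximal potency below 2 µM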;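 further: 0% = DMSO untreated growth and 100% = chloroquine plus artemisinin killed control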). The settings on record: P. falciparum Dd2 in RBCs, LDH growth readout, 72 h; at 2 µM; stronger effect = higher value.
Assay [2] in a line: HepG2 cytotoxicity, primary screen, cytotoxicity control for P. falciparum antimalarial project, cell-based, ATP luminescence (AID 2303;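 active means inhibition above 50%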;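 further: 0% = DMSO wells and 100% = digitonin-killed cells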). The settings on record: HepG2 viability, 24-48 h, at 10 µM, stronger effect = higher value.
For assay [3], the target named is L-lactate dehydrogenase (Plasmodium falciparum (isolate CDC / Honduras)) (UniProt Q27743). In words: PfLDH activity inhibition – cell lysate, 3D7 strain, counter-screen for P. falciparum growth inhibition project (AID 2304).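 Further: 0% = vehicle and 100% = reference inhibitor.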 The settings on record: P. falciparum 3D7 crude extract, LDH APAD/NBT absorbance; at 2 µM; stronger effect = higher value. A general note: The purpose of a counterscreen is to sort out artefacts and off-target activity.

The nature of assay [4]: inhibition of 3D7 malaria parasite growth – strain 3D7 (AID 2306).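 Further: 0% = DMSO wells and 100% = chloroquine plus artemisinin control wells.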 As to conditions: P. falciparum 3D7 erythrocytic growth, LDH absorbance, 72 h; at 2 µM; stronger effect = higher value.
For assay [5], the target named is Calcium-dependent protein kinase 1 (Plasmodium falciparum (isolate 3D7)) (UniProt P62344). Kind of assay: PfCDPK1 kinase inhibitors, biochemical, TCAMS library (AID 1159585; cut-off not given, nearly all actives have IC50 up to about 0.98 µM;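 further: inhibitors leave more ATP so luminescence rises with inhibition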). The settings on record: recombinant PfCDPK1, Kinase-Glo ATP depletion luminescence. (In general: Kinase-Glo reads ATP consumption through a luciferase reaction.)
Assay [6] addresses Plasmodium falciparum protein kinase 6 (PK6, PF3D7_1337100) (UniProt Q8IDW1). Kind of assay: PfPK6 kinase inhibitors, biochemical, TCAMS library (AID 1159586). The settings on record: recombinant PfPK6, Kinase-Glo ATP depletion luminescence.
Assay [7] concerns the target Protein kinase 7 (PK7), Plasmodium falciparum 3D7 (PF3D7_0213400) (UniProt Q7YTF7). Kind of assay: inhibition of Plasmodium PK7 catalytic activity – biochemical, TCAMS antimalarial set, Kinase-Glo luminescence (AID 1159587). As to conditions: recombinant PfPK7, Kinase-Glo ATP depletion luminescence.
Assay [8] addresses Calcium-dependent protein kinase 4 (Plasmodium falciparum (isolate 3D7)) (UniProt Q8IBS5). Kind of assay: PfCDPK4 kinase inhibitors, biochemical, TCAMS library (AID 1159588; cut-off not given, nearly all actives have IC50 up to about 0.91 µM). As to conditions: recombinant PfCDPK4, Kinase-Glo ATP depletion luminescence.

Chain of L-lactate dehydrogenase (Plasmodium falciparum (isolate CDC / Honduras)) (Q27743 whole entry, looked up): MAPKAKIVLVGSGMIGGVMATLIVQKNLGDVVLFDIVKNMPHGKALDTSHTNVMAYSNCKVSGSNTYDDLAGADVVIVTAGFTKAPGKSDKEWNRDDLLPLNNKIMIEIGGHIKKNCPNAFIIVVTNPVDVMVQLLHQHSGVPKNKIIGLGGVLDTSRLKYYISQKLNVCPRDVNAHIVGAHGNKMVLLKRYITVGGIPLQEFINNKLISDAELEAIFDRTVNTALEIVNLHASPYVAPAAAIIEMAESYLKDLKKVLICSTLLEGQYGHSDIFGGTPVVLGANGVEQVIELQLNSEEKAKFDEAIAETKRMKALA
Chain of Plasmodium falciparum protein kinase 6 (PK6, PF3D7_1337100) (Q8IDW1 1-305): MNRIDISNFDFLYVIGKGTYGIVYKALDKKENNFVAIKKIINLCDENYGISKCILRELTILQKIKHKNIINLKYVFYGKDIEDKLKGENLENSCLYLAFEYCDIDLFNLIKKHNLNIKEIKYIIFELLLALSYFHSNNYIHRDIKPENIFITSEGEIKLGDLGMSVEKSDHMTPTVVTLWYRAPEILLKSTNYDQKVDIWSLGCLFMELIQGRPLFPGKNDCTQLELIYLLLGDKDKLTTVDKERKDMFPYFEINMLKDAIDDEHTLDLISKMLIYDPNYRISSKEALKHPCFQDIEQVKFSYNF
Chain of Calcium-dependent protein kinase 1 (Plasmodium falciparum (isolate 3D7)) (P62344 whole entry, looked up): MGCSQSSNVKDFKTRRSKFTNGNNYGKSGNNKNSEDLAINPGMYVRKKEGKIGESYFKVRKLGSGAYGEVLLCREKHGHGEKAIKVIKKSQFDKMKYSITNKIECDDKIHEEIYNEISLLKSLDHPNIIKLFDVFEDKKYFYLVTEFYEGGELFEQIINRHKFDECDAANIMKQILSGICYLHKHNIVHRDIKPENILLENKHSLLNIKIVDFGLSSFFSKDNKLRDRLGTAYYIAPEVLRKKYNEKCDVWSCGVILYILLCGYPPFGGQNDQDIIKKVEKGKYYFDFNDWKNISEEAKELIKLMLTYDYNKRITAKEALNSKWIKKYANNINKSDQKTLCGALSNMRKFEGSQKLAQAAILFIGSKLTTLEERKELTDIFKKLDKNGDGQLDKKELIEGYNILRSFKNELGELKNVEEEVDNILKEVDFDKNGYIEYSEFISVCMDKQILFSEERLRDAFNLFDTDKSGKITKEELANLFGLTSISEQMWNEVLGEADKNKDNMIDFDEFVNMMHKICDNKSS
Chain of Calcium-dependent protein kinase 4 (Plasmodium falciparum (isolate 3D7)) (Q8IBS5 whole entry, looked up): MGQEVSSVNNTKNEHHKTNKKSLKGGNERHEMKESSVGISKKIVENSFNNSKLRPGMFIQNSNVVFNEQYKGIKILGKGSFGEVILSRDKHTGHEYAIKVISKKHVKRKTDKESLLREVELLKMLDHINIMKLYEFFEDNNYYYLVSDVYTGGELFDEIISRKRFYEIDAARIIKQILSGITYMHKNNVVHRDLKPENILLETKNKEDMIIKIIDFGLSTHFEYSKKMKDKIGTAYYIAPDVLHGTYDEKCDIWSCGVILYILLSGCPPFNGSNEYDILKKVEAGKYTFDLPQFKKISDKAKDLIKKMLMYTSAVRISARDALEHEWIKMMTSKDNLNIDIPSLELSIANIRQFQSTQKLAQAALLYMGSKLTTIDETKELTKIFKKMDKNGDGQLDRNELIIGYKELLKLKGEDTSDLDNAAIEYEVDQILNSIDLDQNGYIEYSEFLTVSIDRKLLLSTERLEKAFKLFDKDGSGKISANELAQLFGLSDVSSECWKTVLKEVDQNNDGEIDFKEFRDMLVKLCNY
Chain of Protein kinase 7 (PK7), Plasmodium falciparum 3D7 (PF3D7_0213400) (Q7YTF7 1-343): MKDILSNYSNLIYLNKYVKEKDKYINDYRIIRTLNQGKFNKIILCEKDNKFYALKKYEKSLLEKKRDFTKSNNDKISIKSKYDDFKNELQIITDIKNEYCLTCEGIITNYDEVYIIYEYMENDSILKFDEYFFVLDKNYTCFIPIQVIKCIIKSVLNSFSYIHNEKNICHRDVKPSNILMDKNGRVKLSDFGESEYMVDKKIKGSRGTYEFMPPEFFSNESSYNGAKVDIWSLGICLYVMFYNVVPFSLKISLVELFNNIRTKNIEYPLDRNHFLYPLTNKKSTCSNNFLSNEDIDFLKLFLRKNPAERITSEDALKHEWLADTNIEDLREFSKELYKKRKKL

`O=C(Nc1cccc(C(F)(F)F)c1)N1CCOC(CCN2CCC3(CCc4ccccc43)CC2)(c2ccc(Cl)c(Cl)c2)C1` (configuration not stated): the results for the growth inhibition in assay [1] and in assay [4] were 70% (active) and 99% (active), respectively. Besides, the inhibition in assay [2] was 31% (inactive); in assay [3], 0% (inactive). In addition, the outcome in assay [5], in assay [6], in assay [7] and in assay [8] was inactive.

Take `CNCCNCc1ccc(-c2cccc(-c3nc4ccc(C(F)(F)F)cc4[nH]3)c2)cc1`: the growth inhibition in assay [1] was 77% (active); in assay [4], 98% (active). Further, the inhibition was 27% (inactive) in assay [2] and 1% (inactive) in assay [3]. For the same molecule, the result in assay [5], in assay [6], in assay [7] and in assay [8] was inactive.

With `COc1ccc(NC(=O)NC2CCN(CCCOc3ccnc4cc(Cl)ccc34)C2)cc1OC` (configuration not stated), the growth inhibition was 16% (inactive) in assay [1] and 90% (active) in assay [4]. Also, the inhibition in assay [2] was 6% (inactive); in assay [3] it was 1% (inactive). For the same molecule, the outcome in assay [5], in assay [6], in assay [7] and in assay [8] was inactive.

As for `CN1CCCN(Cc2ccc(-c3cccc(NC(=O)c4ccc(F)cc4)c3)cc2)CC1`, the growth inhibition was 8% (inactive) in assay [1] and 89% (active) in assay [4]. Moreover, the inhibition in assay [2] was 29% (inactive); in assay [3] it was 1% (inactive). Besides, the result in assay [5], in assay [6], in assay [7] and in assay [8] was inactive.

Regarding `CCCc1cc(Cc2cnc(N)nc2N)cc(CCC)c1OC`, the growth inhibition was 1% (inactive) in assay [1] and 92% (active) in assay [4]. For the same molecule, the inhibition in assay [2] is 18% (inactive); in assay [3], 1% (inactive). Further, the result in assay [5], in assay [6], in assay [7] and in assay [8] was inactive.

Take `CN(C)C(=O)C(CC(=O)NCc1ccccc1Cl)N(C)C` (configuration not stated) (tested in a mixture with another compound): the growth inhibition in assay [1] was 2% (inactive); in assay [4] it was 96% (active). Besides, the values for the inhibition in assay [2] and in assay [3] were 7% (inactive) and -3% (inactive), respectively. Besides, the result in assay [5], in assay [6], in assay [7] and in assay [8] was inactive.

On to `CN(C)CCCOc1ccc(CCCCc2ccc(Cl)cc2C(=O)c2ccccc2)cc1`, for which the values for the growth inhibition in assay [1] and in assay [4] were 8% (inactive) and 92% (active), respectively. In addition, the figures for the inhibition in assay [2] and in assay [3] were 8% (inactive) and -7% (inactive), respectively. Also, the outcome in assay [5], in assay [6], in assay [7] and in assay [8] was inactive.

Regarding `CCCn1c(Sc2ccc(C#N)c([N+](=O)[O-])c2)nnc1-c1cc(OC)cc(OC)c1`, the growth inhibition is 79% (active) in assay [1] and 98% (active) in assay [4]. The inhibition is 24% (inactive) in assay [2] and 6% (inactive) in assay [3]. Moreover, the result in assay [5], in assay [6], in assay [7] and in assay [8] was inactive.

As for `O=C(Nc1ccc(C(F)(F)F)cc1)Nc1ccccc1N1CCNCC1`, the growth inhibition in assay [1] was 69% (active); in assay [4], 94% (active). For the same molecule, the inhibition in assay [2] was 39% (inactive); in assay [3], 4% (inactive). Besides, the result in assay [5], in assay [6], in assay [7] and in assay [8] was inactive.

As to `O=C1c2cc(I)ccc2SC1c1ccccc1` (configuration not stated), the results for the growth inhibition in assay [1] and in assay [4] were 98% (active) and 96% (active), respectively. Besides, the inhibition was -7% (inactive) in assay [2] and -2% (inactive) in assay [3]. Further, the outcome in assay [5], in assay [6], in assay [7] and in assay [8] was inactive.

`CCN(CC)C(=NCCCCCCN=C(NC(N)=NCc1cccc(Cl)c1)N(CC)CC)NC(N)=NCc1cccc(Cl)c1`: the growth inhibition in assay [1] and in assay [4] was 99% (active) in each case. Besides, the figures for the inhibition in assay [2] and in assay [3] were 17% (inactive) and -8% (inactive), respectively. Moreover, the outcome in assay [5], in assay [6], in assay [7] and in assay [8] was inactive.

With `c1ccc(CN2CCC(NCc3ccc(-c4ccc(CNC5CCCC5)cc4)cc3)CC2)cc1`, the growth inhibition is 98% (active) in assay [1] and 101% (active) in assay [4]. The values for the inhibition in assay [2] and in assay [3] were 24% (inactive) and -4% (inactive), respectively. The result in assay [5], in assay [6], in assay [7] and in assay [8] was inactive.

As for `CCCc1cn2c3c(cc(C(=O)N[C@@H](Cc4ccccc4)[C@H](O)CNC4CCCCC4)cc13)N(CC)S(=O)(=O)CC2`, the growth inhibition in assay [1] and in assay [4] was 98% (active) in each case. Further, the inhibition in assay [2] was 2% (inactive); in assay [3] it was -2% (inactive). Also, the outcome in assay [5], in assay [6], in assay [7] and in assay [8] was inactive.

For the molecule `O=C(NCCCCN1CCC(c2ccc(OC(F)(F)F)cc2)CC1)c1ccc(NC(=O)c2ccc(Cl)cc2)cc1`, the growth inhibition in assay [1] is 98% (active); in assay [4] it was 99% (active). Further, the inhibition was 24% (inactive) in assay [2] and -3% (inactive) in assay [3]. Also, the outcome in assay [5], in assay [6], in assay [7] and in assay [8] was inactive.

Consider `CCc1c(C)nc2nc(Cc3cccc(F)c3)nn2c1N1CCN(c2ccccn2)CC1`, for which the growth inhibition is 98% (active) in assay [1] and 100% (active) in assay [4]. The figures for the inhibition in assay [2] and in assay [3] were -4% (inactive) and -1% (inactive), respectively. The outcome in assay [5], in assay [6], in assay [7] and in assay [8] was inactive.

On to `CCCCCCCc1ccc(-c2c(C)[nH]c(C)c(Cl)c2=O)cn1`, for which the growth inhibition in assay [1] is 96% (active); in assay [4] it was 99% (active). Also, the inhibition in assay [2] was -4% (inactive); in assay [3] it was -2% (inactive). Moreover, the result in assay [5], in assay [6], in assay [7] and in assay [8] was inactive.

`O=c1cc(NCCCNCc2cc(Cl)cc(Cl)c2OCc2ccccc2)[nH]c2ccccc12`: the results for the growth inhibition in assay [1] and in assay [4] were 50% (active) and 91% (active), respectively. Moreover, the inhibition is -4% (inactive) in assay [2] and -2% (inactive) in assay [3]. Also, the outcome in assay [5], in assay [6], in assay [7] and in assay [8] was inactive.

In the case of `COc1ccc2ncc(F)c(C(O)CN3CCC(NCc4ccc5c(n4)NC(=O)CO5)CC3)c2c1` (configuration not stated), the growth inhibition was 51% (active) and 88% (active) in assay [1]; 99% (active) and 100% (active) in assay [4]. Also, the inhibition in assay [2] is 6% (inactive) and 51% (active); in assay [3], 3% (inactive) and -2% (inactive). In addition, the outcome in assay [5], in assay [6], in assay [7] and in assay [8] was inactive.

In the case of `CN(C)CCOc1cc(NC(=O)Nc2ccc(-c3ccncc3)c(C(F)(F)F)c2)ccc1Cl`, the growth inhibition in assay [1] is 79% (active); in assay [4] it was 100% (active). Moreover, the inhibition was 36% (inactive) in assay [2] and 3% (inactive) in assay [3]. The outcome in assay [5], in assay [6], in assay [7] and in assay [8] was inactive.

For `CC(C)(C)c1ccc(N2C(N)=NC(N)=NC2(C)C)cc1`, the growth inhibition in assay [1] was -2% (inactive); in assay [4], 93% (active). Besides, the inhibition in assay [2] was 27% (inactive); in assay [3], -2% (inactive). For the same molecule, the outcome in assay [5], in assay [6], in assay [7] and in assay [8] was inactive.

In the case of `CC(CN(C)C)C(=O)Nc1ccc(-c2cccc(-c3nc4ccccc4[nH]3)c2)cc1` (configuration not stated), the growth inhibition in assay [1] was 57% (active); in assay [4], 99% (active). The inhibition is 68% (active) in assay [2] and 4% (inactive) in assay [3]. The outcome in assay [5], in assay [6], in assay [7] and in assay [8] was inactive.

As to `O=C(/C=C/c1ccc(Cl)c(Cl)c1)NC1CCN(Cc2ccc(O)cc2)CC1`, the figures for the growth inhibition in assay [1] and in assay [4] were 43% (inactive) and 103% (active), respectively. Moreover, the inhibition in assay [2] was -1% (inactive); in assay [3], 3% (inactive). Also, the outcome in assay [5], in assay [6], in assay [7] and in assay [8] was inactive.

Turning to `Cc1cccc2[nH]c(-c3ccc(-c4cccc(CN5CCCC5CN)c4)s3)nc12` (configuration not stated), the growth inhibition in assay [1] is 45% (inactive); in assay [4], 91% (active). For the same molecule, the inhibition is 20% (inactive) in assay [2] and 5% (inactive) in assay [3]. Also, the outcome in assay [5], in assay [6], in assay [7] and in assay [8] was inactive.

As to `COc1ccc(Cl)cc1N1CCN(CCCNC(=O)c2ccc(-c3nc4cc5ccccc5cc4[nH]3)c(F)c2)CC1`, the growth inhibition in assay [1] is 62% (active); in assay [4], 99% (active). Moreover, the inhibition is 12% (inactive) in assay [2] and -3% (inactive) in assay [3]. Further, the outcome in assay [5], in assay [6], in assay [7] and in assay [8] was inactive.

The term inhibition denotes the change of the read-out against control, counted positive when it falls.
